Measured values reported in PubChem BioAssay (NCI).
“And” between values parts separate entries of the source, which are not always exact repeats. Equal entries are not always repeated. About 83,000 compounds went through this panel and 20% of them were active in at least one assay; those are over-represented in the sample as a whole.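 Single-concentration screen, 48 h exposure, 96-well plates. Endpoint: percent growth. Below 10 = active.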 The source made the active and inactive calls.

Tested on: HS 578T breast
Assay: NCI-60 one-dose screen, 48 h (100 = growth as untreated, 0 = no growth, -100 = all killed)
Conditions: 10 µM unless noted

| SMILES | growth |
| --- | --- |
| O=C(/C=C/Nc1ccc(S(=O)(=O)Nc2ncccn2)cc1)c1ccc(N=Cc2c(O)[nH]c3ccccc23)cc1 | 105% (inactive) |
| CCCCCN1C(=O)/C(=c2\sc3n(c2=O)C2C(NN=3)N(CC)C(=O)N2CC)c2cccc(C)c21 (stereo unspecified) | 34.3% (inactive) |
| C#C[C@]1(O)CC[C@H]2[C@@H]3CC=C4c5sc(Nc6ncccc6C)nc5CC[C@]4(C)[C@H]3CC[C@@]21C | -16.1% (active) |
| O=C1CSC(c2cn(-c3ccccc3)nc2-c2ccc(Cl)cc2)N1c1ccccc1 (stereo unspecified) | 108% (inactive) |
| CC(=O)Nc1ccccc1-c1nc2ccccc2s1 | 106% (inactive) |
| O=C(/C=C/c1cccc(Br)c1)c1cccc(OCCCCOc2cccc(C(=O)/C=C/c3cccc(Br)c3)c2)c1 | 101% (inactive) |
| C/C(=C(\c1ccc(O)cc1)c1ccc(OCCN2CCCCCC2)cc1)c1ccc(Cl)cc1 | -46.2% (active) |
| Clc1ccc(CSc2nnc(-c3ccc(Cl)cc3)n2-c2ccccc2)cc1 | 43.7% (inactive) |
| O=C(CCCCCCNC(=O)C(O)(O)C(F)(F)F)Nc1nc2ccccc2s1 | 12.5% (inactive) |
| CC(C)NC(=O)c1cc(-c2ccc(NC(=O)Nc3ccc(F)c(C(F)(F)F)c3)cc2)nc2cccnc12 | 87.6% (inactive) |
| COc1ccc(-c2cnc(NC(=O)CCCCCCNC(=O)C(O)(O)C(F)(F)F)s2)cc1 | 9.86% (active) |
| C/C=C/CC(C)C(O)[C@H](NC(=O)[C@@H]1CCCN1C(=O)[C@](C)(CC)NC(=O)CCCCCCCCC)C(=O)N[C@@](C)(CC)C(=O)N[C@@H](CCC(N)=O)C(=O)N[C@H](CCC(N)=O)C(=O)NC(C)(C)C(=O)NC(C)(C)C(=O)N[C@@H](CCC(N)=O)C(=O)N[C@H](CC(C)C)C(=O)N[C@H](CO)CC(C)C (stereo partly specified) | 6.26% (active) and -64.4% (active) |
| CC1CC(=O)C2=C(C1)Nc1ccc(Br)cc1CC2c1c[nH]c2ccc(Br)cc12 (stereo unspecified) | 58% (inactive) |
| CC(C)(C)Nc1nc2c(OCCc3ccccc3)cccn2c1-c1cccc(Oc2ccccc2)c1 | 13.9% (inactive) |
| CCCC/C(=C\c1ccc(O)c(O)c1)C(=O)NC(Cc1ccccc1)C(=O)C(=O)NCCc1ccc(OC)cc1 (stereo unspecified) | 91.8% (inactive) |
| COC(=O)c1cccc(NC2=C(Cl)C(=O)c3nc(C)ccc3C2=O)c1 | 102% (inactive) |

| SMILES | growth |
| --- | --- |
| NC1CC2(CCN(c3cnc(C(=O)Nc4cc(F)cc5cccnc45)cn3)CC2)C1 | 94.2% (inactive) |
| COC(=O)c1ccc(NC2=C(Cl)C(=O)c3nc(C)ccc3C2=O)cc1 | 71.5% (inactive) |
| CC(Nc1c(C#N)cnc2ccc(-c3cncc(-c4n[nH]c(=O)o4)c3)cc12)c1ccccc1 (stereo unspecified) | -22.2% (active) |
| CC(=O)OC[C@]12CC[C@@H](C(=O)/C=C/c3cccnc3)[C@@H]1[C@H]1CC[C@@H]3[C@@]4(C)CC[C@H](OC(C)=O)C(C)(C)[C@@H]4CC[C@@]3(C)[C@]1(C)CC2 | 14.5% (inactive) |
| CC(O)c1cccc(/C(N)=N/C(N)=N/c2nc3ccccc3s2)c1 (stereo unspecified) | 91.9% (inactive) |
| CC(C)=CCC[C@](C)(O)[C@H]1CC[C@]2(C)[C@@H]1CC[C@@H]1[C@@]3(C)CC[C@H](N)C(C)(C)[C@@H]3CC[C@]12C | 94.6% (inactive) |
| Cc1ccc2c(n1)C(=O)C(Cl)=C(Nc1cccc(C)c1C)C2=O | -13% (active) |
| C[C@]12CC[C@H]3[C@@H](CC=C4C[C@@H](O)CC[C@@]43C)[C@@H]1CC[C@@H]2[C@](C)(O)CCc1cccnc1 | 56% (inactive) |
| CN1CCN(c2ccc(Nc3nc(NCCCNS(=O)(=O)c4ccc(C(F)(F)F)cc4)c4sccc4n3)cc2)CC1 | -35% (active) |
| Cc1ccc2c(n1)C(=O)C(Cl)=C(Nc1cccc(C(F)(F)F)c1)C2=O | 116% (inactive) |
| O=C(CN1CCN(c2cc(=O)[nH]c3ccc(F)cc23)CC1)N(c1ccccc1)c1ccccc1 | 101% (inactive) |
| Cc1[nH]c(C(=O)Nc2ccc(C(N)=O)cc2N2CCOC(C)C2)c(Cl)c1Cl (stereo unspecified) | 94.7% (inactive) |
| CC1(C)CC[C@]2(C(=O)O)CC[C@]3(C)C(=CC[C@@H]4[C@@]5(C)CC[C@H](NOCCCN)C(C)(C)[C@@H]5CC[C@]43C)[C@@H]2C1 | 87.1% (inactive) |
| Cc1ccc2c(n1)C(=O)C(Cl)=C(Nc1ccc(C#N)cc1)C2=O | 97.7% (inactive) |
| CC(=O)Nc1nc(C)c(-c2csc(Nc3ccccc3)n2)s1 | -4.87% (active) |
